PubChem BioAssay (NCI)
Compounds without any hit were thinned out: in the full panel of roughly 83,000, 20% have a hit.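 Testing used 96-well plates and a 48-hour single-concentration exposure. Example: -40 means 40% of the starting cells died.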 A number with no mark means an inactive call. Active and inactive are the calls of the source. The calls were made as follows: active = growth percent below 10; inactive = the rest.

Columns and labels:
Experiment in all cases: NCI-60 one-dose screen, 48 h (100 = growth as untreated, 0 = no growth, -100 = all killed)
Conditions in all cases: 10 µM unless noted
[1] = tested on: NCI-H23 lung
[2] = tested on: NCI-H226 lung
[3] = tested on: NCI-H322M lung
[4] = tested on: HOP-62 NSCLC
[5] = tested on: NCI-H460 lung
[6] = tested on: HOP-92 NSCLC
[7] = tested on: NCI-H522 lung
[8] = tested on: A549/ATCC NSCLC
[9] = tested on: 786-0 renal
[10] = tested on: COLO 205 colon
[11] = tested on: DU-145 prostate
[12] = tested on: K-562 leukemia
[13] = tested on: MALME-3M melanoma
[14] = tested on: MDA-MB-231 breast
[15] = tested on: RXF 393 renal
[16] = tested on: SF-268 CNS
[17] = tested on: SF-295 CNS
[18] = tested on: SF-539 CNS
[19] = tested on: UACC-257 melanoma
[20] = tested on: M14 melanoma

| Structure (SMILES) | growth [1] | growth [2] | growth [3] | growth [4] | growth [5] | growth [6] | growth [7] | growth [8] | growth [9] | growth [10] | growth [11] | growth [12] | growth [13] | growth [14] | growth [15] | growth [16] | growth [17] | growth [18] | growth [19] | growth [20] |
| --- | --- | --- | --- | --- | --- | --- | --- | --- | --- | --- | --- | --- | --- | --- | --- | --- | --- | --- | --- | --- |
| C=C(C)[C@@H]1CC[C@]2(CO)CC[C@]3(C)[C@H](CC[C@@H]4[C@@]5(C)CCC(NCCc6ccc(O)cc6)C(C)(C)[C@@H]5CC[C@]43C)[C@@H]12 (stereo not given in full) | -86.6% (active) | 66.8% | -76.5% (active) | -77.5% (active) | -89.5% (active) | -93.2% (active) | -81.3% (active) | -87.1% (active) | -92.7% (active) | -76.4% (active) | -96.5% (active) | -51.2% (active) | -81.5% (active) | -87.3% (active) | -91.2% (active) | -88.8% (active) | -95.8% (active) | -88% (active) | -78.2% (active) | -84.9% (active) |
| O=C1NC(=O)c2c1c1c3ccccc3[nH]c1c1oc3cc(Br)ccc3c21 | 76.2% | 58.9% | 75.7% | 65.9% | 36.8% | 87.9% | 50.6% | 84.7% | 81.7% | 72.3% | 90.2% | 55% | 87% | 80.5% | 88.1% | 76.4% | 52.8% | 96.9% | 96.4% | 65.8% |
| CCCCCCCCn1ccc2cc(NC(=O)Cn3cc(CN4CCCCCC4)nn3)ccc21 | 52.3% | 38.6% | 26.7% | 55.7% | -58.7% (active) | 24% | 52.4% | 50.6% | -71.9% (active) | -70.1% (active) | 30.7% | -62.2% (active) | -88.6% (active) | -26% (active) | 29.2% | 15.5% | -71.3% (active) | -73.9% (active) | -49.2% (active) | -68.3% (active) |
| c1ccc(CNc2ccc3nc(CCC4CCCCC4)[nH]c3c2)cc1 | 68.2% | 71.4% | 86.7% | 80.1% | 78.1% | 44.7% | 58.3% | 72.5% | 62.2% | 1.16% (active) | 80.1% | 14.6% | 58.3% | 77.7% | 66.5% | 79.8% | 81% | 82.1% | 74.2% | 76.2% |
| COc1cc2c3c(c1O)-c1ccccc1[C@@H]1OC(=O)N(CC2)[C@H]31 | 100% | 96.7% | 113% | 104% | 100% | 80.8% | 94% | 97% | 102% | 107% | 120% | 112% | 103% | 93.1% | 97.6% | 104% | 103% | 108% | 95.6% | 103% |
| C[C@@H]1CC[C@@]2(OC1)O[C@H]1C[C@H]3[C@@H]4CC=C5C[C@@H](O[C@@H]6O[C@H](CO)[C@@H](O[C@@H]7O[C@@H](CO)[C@H](O)[C@H]7O)[C@H](O)[C@H]6O[C@@H]6O[C@@H](C)[C@H](O)[C@@H](O)[C@H]6O)CC[C@]5(C)[C@H]4CC[C@]3(C)[C@H]1[C@@H]2C | -95.5% (active) | -51.8% (active) | -87.7% (active) | 6.56% (active) | -93.7% (active) | -67.2% (active) | -41.4% (active) | -96.8% (active) | -89.6% (active) | -89.9% (active) | -95.2% (active) | -1.01% (active) | -91.6% (active) | -95.3% (active) | -95% (active) | -54.8% (active) | -91.7% (active) | -99.2% (active) | -94% (active) | -92.6% (active) |
| CC[C@H](CC[C@@H](C)[C@H]1CC[C@H]2[C@@H]3CC[C@@H]4CC(=O)/C(=C\c5ccncc5)C[C@]4(C)[C@H]3CC[C@]12C)C(C)C | 99.4% | 103% | 98.3% | 99.3% | 109% | 91.5% | 95.3% | 99.2% | 95.7% | 107% | 109% | 97% | 100% | 104% | 109% | 107% | 99.2% | 103% | 106% | 104% |
| C#CC#CC#CC#CC#CC#CC#CC#CCC1OCC(COC(=O)O[C@@H](C(=O)O[C@H]2C[C@@]3(O)[C@@H](OC(=O)c4ccccc4)[C@@H]4[C@]5(OC(C)=O)CO[C@@H]5C[C@H](O)[C@@]4(C)C(=O)[C@H](OC(C)=O)C(=C2C)C3(C)C)[C@@H](NC(=O)c2ccccc2)c2ccccc2)O1 (stereo not given in full) | 35.2% | 37.6% | 29.1% | 30.4% | 5.88% (active) | 58.2% | 24.3% | 18.7% | 32.1% | 12.6% | 6.68% (active) | 12.6% | 41.9% | 20% | -9.54% (active) | 34.4% | 4.59% (active) | -0.927% (active) | 53% | -22% (active) |
| CC1=NN(c2ccc(Cl)cc2)CC1(C)N=O (stereo not given) | 88.4% | 76.9% | 99.9% | 95.8% | 95.9% | 83.3% | 44.5% | 99.9% | 73.1% | 67.3% | 83.9% | 40.1% | 68.5% | 78.3% | 32.7% | 94.9% | 101% | 91% | 90% | 64.9% |
| CC(=O)c1cc(-c2ccccc2N)n(-c2ccc3c(c2)OCO3)c1C | 43.4% | -0.426% (active) | 31.6% | 30.6% | 2.71% (active) | 38.8% | 18.4% | 19.5% | 23.9% | -18.6% (active) | 9.47% (active) | 5.63% (active) | 48.7% | 21.3% | 39.7% | 31.5% | -10% (active) | -0.915% (active) | 76.6% | 10% |
| Cc1ccc(S(=O)(=O)n2cc(C3C(Cl)C(=O)N3c3ccc(N4CCOCC4=O)cc3)c3ccccc32)cc1 (stereo not given) | 52.5% | 72.3% | 86.7% | 67.6% | 97.2% | 49.8% | 63.7% | 79.6% | 86% | 108% | 63.6% | 22.5% | 56.4% | 16.5% | 65.5% | 57.9% | 82.5% | 28.1% | 74.3% | 25.7% |
| N#Cc1c(N2CCOCC2)nc(=S)[nH]c1-c1ccccc1 | 87.6% | 72.5% | 76.4% | 51.3% | 68.9% | -7.41% (active) | 59.6% | 85.6% | 82.9% | 77.3% | 87.6% | 93.4% | -3.74% (active) | 73.1% | 70.8% | 87.3% | 54.5% | 91.3% | 91.8% | 80.2% |
| Cn1cccc1/C=C1\C(=O)Nc2ccccc21 | 66.9% | 104% | 87.9% | 86.8% | 89.1% | 97.2% | 101% | 101% | 96.6% | 121% | 110% | 98.9% | 94.8% | 67.4% | 103% | 92.3% | 100% | 99.5% | 98% | 96.6% |
| Nc1c(C(=O)Nc2ccccn2)sc2nc3c(cc12)C(O)CCC3 (stereo not given) | 45.1% | 57.7% | 36.5% | 26.3% | 13.7% | 50.9% | 11.8% | 36.4% | 32.9% | 23.6% | 25% | 20.6% | 60.8% | 67.1% | 4.65% (active) | 44% | 4.92% (active) | 8.44% (active) | 53.2% | 21.1% |
